# Reference: PMC5540273 (PLoS ONE, 2017)
# Test system: S6K1
# Details: concentration: 1 μM, replicates: in singlicate; n = 1
# 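Further: KINOMEscan kinase panel screen.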
row,Structure (SMILES),%Inh
1,Cc1cccc(Nc2nc(N[C@H]3CCNC3)ncc2C(N)=O)c1.Cl [GSK2197149],5%
2,O=C(Nc1ccccc1F)NC1CCN(c2ccnc(Nc3ccc(F)cc3)n2)CC1 [GSK1379800],0%
3,CN(C)S(=O)(=O)c1cc(-c2ccc3nccc(-c4cccc(S(N)(=O)=O)c4)c3c2)cnc1N [GSK1669921],19%
4,COc1ccc(CNC(=O)NC2CCN(c3ccnc(Nc4ccc(F)cc4)n3)CC2)cc1 [GSK1379788],0%
5,Cl.Cl.NCC(C(=O)Nc1cc(Br)c(-c2ccnc3[nH]ccc23)s1)c1ccccc1 (stereo not drawn) [GSK1269851],35%
6,COC(=O)Nc1nc2ccc(Oc3ccc(NC(=O)Nc4cc(C(F)(F)F)ccc4F)cc3)cc2n1C.Cl [GW692089],1%
7,Nc1ncc(-c2cccnc2)c2scc(-c3ccc4c(c3)CCN4C(=O)Cc3ccccc3)c12 [GSK683281],0%
8,Cc1ccc(C(=O)Nc2ccc(Nc3ccnc4cc(-c5nccs5)ccc34)cc2O)cc1.Cl [GW494702],11%
9,Cn1cc(-c2[nH]c3cc(NC(=O)[C@H](N)C4CCCCC4)cc4c3c2C=NNC4=O)cn1,76%
10,CCc1ccc(-c2ccc3c(c2)-c2c(cnn2C)S(=O)(=O)N3C)cc1,4%
11,Nc1ncc(-c2ccc3nccc(-c4ccncc4)c3c2)cc1S(=O)(=O)N1CCOCC1 [GSK1627798],0%
12,O=C(Nc1n[nH]c2nc(-c3ccc(O)cc3)ccc12)C1CC1 [SB-710363],40%
